From PubChem BioAssay AID492956 (The Scripps Research Institute Molecular Screening Center, 2010)
Out of some 340,000 compounds screened, about 3,300 (0.97%) were called active. Shown is part of a subset that was picked to be rich in actives. A number with no mark means an inactive call.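 How the source made its calls: active means inhibition above the mean over all tested compounds plus 3 SD (cut at about 30% in these data); inactive means the rest.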

biological target: Platelet-activating factor acetylhydrolase 2, cytoplasmic (Homo sapiens) (UniProt Q99487); assay: PAFAH2 enzyme inhibitors, primary screen, biochemical, fluorescence polarization, human (AID 492956); conditions: recombinant PAFAH2, FP-rhodamine activity probe, at 3.39 µM, active compounds read high;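 further: inhibitors block probe labeling of enzyme so polarization drops; 0% = enzyme with DMSO and 100% = wells lacking PAFAH2 protein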

| Compound | inhibition |
| --- | --- |
| CC12CCC(O)CC1CCC1C2CCC2(C)C(C(=O)CC(O)C(F)(F)F)CCC12 (stereo not given) | 2.7% |
| CC(C)CN1CCN(Cc2ccccc2C(F)(F)F)CC1CCO (stereo not given) | 4.28% |
| O=C1NC(=O)N(c2ccccc2)C(=O)/C1=C/c1ccc([N+](=O)[O-])s1 | 38.4% (active) |
| CC(Cc1cccs1)NCc1ccc(Cl)cc1 (stereo not given) | 4.46% |
| Cc1c(C(=O)O)cccc1-n1c(C)cc(/C=C2\C(=O)NC(=O)N(c3ccc4c(c3)OCO4)C2=O)c1C | 14.2% |
| COc1ccc(C(=O)C2CCCN(Cc3ccc(C)s3)C2)cc1OC (stereo not given) | 1.55% |
| N=c1ccccn1Cc1ccccc1 | 1.19% |
| CCc1nc2ccccc2c(=O)n1-c1cccc(OC)c1 | 0.9% |
| CC(C)c1ccc(-n2c(O)c(/C=N/N3CCOCC3)c(=O)[nH]c2=S)cc1 | -8.3% |
| C[C@]12CCCCC1=CC(=O)C1C2CC[C@@]2(C)C1C[C@@H](F)[C@@H]2O (stereo not given in full) | 2.89% |
| CCN1CCN(c2ccc([N+](=O)[O-])cc2C#N)CC1 | 9.87% |
| Cc1cccc(N2C(=O)NC(=O)/C(=C\c3cnn(-c4ccccc4)c3)C2=O)c1 | 38.8% (active) |
| COc1cccc(N2C(=O)NC(=O)/C(=C\c3cn(C)c4ccccc34)C2=O)c1 | 53% (active) |
| COc1ccccc1N=C1SCCCN1C | 5.93% |
| Cc1ccc(S(=O)(=O)N(C)c2ccc(C(=O)NCC3(N(C)C)CCCCC3)cc2)cc1 | -2.88% |
| CCN1CCN(c2nc3c(c(=O)[nH]2)CCC3)CC1 | 1.82% |
| Cc1ccnc(-n2c(C)cc(/C=C3\C(=O)NC(=S)N(C)C3=O)c2C)c1 | -2.99% |
| O=C(CCNS(=O)(=O)c1ccccc1)Nc1ccc(Cl)cc1C(=O)c1ccccc1 | -0.4% |
| O=C(Cn1c(=O)n(CC2CS2)c2ccccc21)N1CCCCC1 (stereo not given) | -1.23% |
| C=CCN1C(=O)NC(=O)/C(=C/c2ccc(OCC(=O)Nc3ccc(C)cc3)cc2)C1=O | 5.48% |
| COc1ccc2[nH]c3c(c2c1)CCN[C@H]3C | -4.46% |
| O=C(N/N=C/c1c(O)n(C2CC2)c(=S)[nH]c1=O)c1ccccc1Cl | -27.8% |
| CC12CCC3C(CCC4CC(=O)CCC43C)C1CC(=NO)C2=O (stereo not given) | 5.08% |
| NCCc1ccc(S(=O)(=O)F)cc1 | 86% (active) |
| COc1ccc(-n2c(-c3ccccc3)nc3ccccc3c2=O)cc1 | -4.87% |
| CCN(CC)C(=O)Oc1ccc(NC(=O)N2CCOCC2)cc1 | 6.33% |
| COc1ccc(N2C(=O)/C(=C/c3ccco3)C(=O)NC2=S)cc1 | 59.1% (active) |
| CN1CCN(C(=S)SCC(=O)Nc2ccc(Cl)cc2C(=O)c2ccccc2)CC1 | 5.69% |
| O=C1NC(=O)N(c2ccc(F)cc2)C(=O)/C1=C/c1ccc2c(c1)CCCN2Cc1ccccc1 | 6.73% |
| O=C(COC(=O)c1ccccc1)Nc1ccc(Cl)cc1C(=O)c1ccccc1 | 45% (active) |
